# Test results: paper PMC4336329 (PLoS ONE, 2015)
# Hit rate of the full screen: of about 310,000 compounds, about 2,200 (0.71%) showed an effect of 50% or more. The effect is printed as a negative number. For the sample, strong results were picked, then their nearest neighbours and some compounds at random.
# Biological target: human ether-à-go-go-related gene (hERG) potassium channel (human, UniProt Q12809)
# Test: primary screen, population patch clamp on CHO cells stably expressing hERG; higher = less effect of the substance
# Chain of human ether-à-go-go-related gene (hERG) potassium channel (Q12809 whole entry, looked up): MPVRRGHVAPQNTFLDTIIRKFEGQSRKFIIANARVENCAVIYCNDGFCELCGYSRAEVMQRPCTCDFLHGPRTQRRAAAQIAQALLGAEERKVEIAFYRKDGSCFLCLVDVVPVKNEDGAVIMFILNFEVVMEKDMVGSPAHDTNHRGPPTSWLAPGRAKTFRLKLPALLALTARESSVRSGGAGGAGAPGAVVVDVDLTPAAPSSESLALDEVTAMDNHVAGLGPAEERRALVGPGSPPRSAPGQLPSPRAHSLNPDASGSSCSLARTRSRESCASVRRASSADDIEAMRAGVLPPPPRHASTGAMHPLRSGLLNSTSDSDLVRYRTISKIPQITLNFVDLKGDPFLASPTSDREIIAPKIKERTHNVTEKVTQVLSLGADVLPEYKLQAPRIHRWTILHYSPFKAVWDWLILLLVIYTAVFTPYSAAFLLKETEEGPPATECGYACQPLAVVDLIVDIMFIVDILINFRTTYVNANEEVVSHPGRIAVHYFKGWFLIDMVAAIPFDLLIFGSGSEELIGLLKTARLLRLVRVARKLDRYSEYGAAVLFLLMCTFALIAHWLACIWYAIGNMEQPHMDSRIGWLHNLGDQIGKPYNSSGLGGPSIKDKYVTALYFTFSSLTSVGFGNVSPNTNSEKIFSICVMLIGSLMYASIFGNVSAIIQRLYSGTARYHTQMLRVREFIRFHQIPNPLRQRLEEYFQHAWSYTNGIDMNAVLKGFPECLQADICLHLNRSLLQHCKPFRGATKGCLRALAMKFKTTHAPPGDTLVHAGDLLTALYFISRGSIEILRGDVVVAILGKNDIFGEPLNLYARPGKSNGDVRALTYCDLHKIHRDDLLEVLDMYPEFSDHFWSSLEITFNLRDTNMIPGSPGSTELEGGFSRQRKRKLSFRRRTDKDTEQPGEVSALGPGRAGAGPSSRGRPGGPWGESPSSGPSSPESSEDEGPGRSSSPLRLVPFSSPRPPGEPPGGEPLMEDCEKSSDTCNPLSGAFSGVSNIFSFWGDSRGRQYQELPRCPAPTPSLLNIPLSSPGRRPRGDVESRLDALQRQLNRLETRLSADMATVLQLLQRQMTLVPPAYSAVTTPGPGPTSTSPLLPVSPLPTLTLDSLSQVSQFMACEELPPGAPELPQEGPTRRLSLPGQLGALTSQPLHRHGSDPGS
row,SMILES,"hERG current change (%, negative = inhibition) at 1uM [%]"
1,CCn1ccnc1CN1CCCC(C(=O)c2cccc(C(F)(F)F)c2)C1 (centres unmarked),1.55
2,Cc1ccc2c(c1)N(C(=O)CCC(=O)NCCCN1CCOCC1)CCO2,13.9
3,O=C(CN(C(=O)c1csnn1)c1ccccc1C(F)(F)F)NC1CCCCC1,14.5
4,COc1ccc(C(=O)N/C(=C/c2ccc(Cl)cc2)C(=O)NCc2ccncc2)cc1,-38.4
5,Cc1c(CN(C)C)c2c(n1Cc1ccccc1)C(=O)c1ccccc1-2.Cl,-79
6,Cl.Fc1ccccc1CNCCC(Cc1ccccc1)c1ccc2c(c1)OCO2 (centres unmarked),10.8
7,CCN(C(=S)Nc1ccc(Oc2ccccc2)cc1)c1ccccc1,21.1
8,O=C(N/N=C1/CCc2ccccc21)C1CC1,6.47
9,Cc1nnsc1C(=O)Nc1ccc(S(=O)(=O)N2CCCC(C)C2)cc1 (centres unmarked),15.2
10,O=C(Nc1ccccc1N1CCN(C(=O)c2ccc(Cl)cc2)CC1)c1cccc(F)c1,-81.2
11,O=C(CN1CCC(Cc2ccccc2)CC1)N1CCc2ccccc2C1,-62.2
12,CC(=O)c1ccc(Nc2c3c(c(C#N)c4nc5ccccc5n24)CCC3)cc1,-67
13,CCN=C1SC(CC(=O)Nc2ccc(C(F)(F)F)cc2)C(=O)N1CC (centres unmarked),1.51
14,O=C(OCC(=O)N1CCCC1)c1c2c(nc3ccccc13)CCCCC2,9.48
15,CC(C)=CCN1CCN(Cc2cccn2-c2ccccn2)CC1CCO (centres unmarked),-19.9
16,CCn1ccnc1CN1CCCC(CO)(Cc2cccc(OC)c2)C1 (centres unmarked),-1.48
17,Cc1cccc(N2CCN(Cc3nc(-c4cccc(Cl)c4)oc3C)CC2)n1,-7.13
18,CN(C)CCCN(C(=O)c1ccco1)c1nc(-c2ccc(Cl)cc2)cs1.Cl,-70.8
19,CCN1CCC(N2CCN(c3ccc(F)cc3)CC2)CC1,10.6
20,CCN(CC(=O)Nc1ccc(C(=O)OC)cc1)C1CCCCC1,16.3
21,NC(=O)c1ccc(NC(=O)CCC(=O)c2cccs2)cc1,9.21

row,SMILES,"hERG current change (%, negative = inhibition) at 1uM [%]"
1,O=C(NCCc1ccc2c(c1)OCCO2)c1cc2ccccc2o1,-16.6
2,CC(C)CCNC1=CC(=O)CC(c2ccccc2)C1 (centres unmarked),-0.257
3,CCOC(=O)C1CCN(c2ccc(Cl)nn2)CC1,0.0696
4,N#Cc1ccc(CN2CCN(C(=O)c3ccc(S(=O)(=O)N4CCCCCC4)cc3)CC2)cc1,-5.24
5,O=C(N/C(=C/c1cccc([N+](=O)[O-])c1)C(=O)N1CCOCC1)c1ccc(Br)cc1,-19.6
6,O=C(O)c1ccccc1C(=O)O,4.51
7,O=C(c1cc(F)ccc1F)C1CCCN(Cc2cccc(Cl)c2)C1 (centres unmarked),8.46
8,O=C(COC(=O)Cc1c(F)cccc1Cl)NCCC1=CCCCC1,7.46
9,Cc1cccc(NC(=O)Nc2c(C)n(C)n(-c3ccccc3)c2=O)c1,9.37
10,Cc1cc(NC(=O)CSc2nc3c(c(=O)n2-c2ccccc2)SC(C)C3)no1 (centres unmarked),-8.78
11,O=C(c1ccc(Cl)s1)N1CCCC(N2CCN(c3ccc(F)cc3)CC2)C1 (centres unmarked),-63.2
12,Cc1cc(C)nc(OC(C(=O)O)C(OCCC(C)C)(c2ccccc2)c2ccccc2)n1 (centres unmarked),10.8
13,C=CCn1c(SCC(=O)NNC(=O)Nc2ccc(C)cc2)nnc1-c1ccccc1,1.92
14,CCCn1c2ccc(C)cc2c2nnc(SCCN3CCOCC3)nc21,19
15,CN1CCN(S(=O)(=O)c2ccc(N3CCN(C(c4ccccc4)c4ccccc4)CC3)nc2)CC1,18.9
16,COC(=O)C1=C(c2cc3ccccc3s2)C[C@@H]2CC[C@H]1N2C(=O)NCCCOC(C)C,2.84
17,c1csc(CNc2nc3ccccc3n2CCN2CCOCC2)c1,-9.4
18,COc1ccc(CN2CCCC(C(=O)c3ccc(Cl)cc3)C2)cc1Cn1cncn1 (centres unmarked),-59.9
19,CCN(C(=O)CSc1nc2ccccc2c(=O)n1Cc1ccc(C)cc1)C1CCS(=O)(=O)C1 (centres unmarked),-71.4
20,CN(C)CCNC(=O)/C(=C/c1ccc(-c2ccc(Cl)cc2Cl)o1)NC(=O)c1ccccc1,-7.71
21,N=c1c(S(=O)(=O)c2ccc(Br)cc2)cc2c(=O)n3ccccc3nc2n1C1CCCC1,14.3

row,SMILES,"hERG current change (%, negative = inhibition) at 1uM [%]"
1,CCN1CCN(CCc2nc3cc([N+](=O)[O-])ccc3n2C)CC1,-1.88
2,CSC(=NC#N)N1CCN(c2ccc([N+](=O)[O-])cc2)CC1,-80.9
3,Cc1cc(C)c(S(C)(=O)=O)c(S(=O)c2ccc(Cl)cc2)n1 (centres unmarked),3.19
4,COc1ccccc1NC(=S)N1CCN(C/C=C/c2ccccc2)CC1,7.29
5,CCOC(=O)c1[nH]c(C)c(C(=O)N2CCN(c3ccccc3)CC2)c1C,-3.94
6,N=c1c(C(=O)NC2CCCCC2)cc2c(=O)n3ccccc3nc2n1CC1CCCO1 (centres unmarked),-79.2
7,Fc1ccc(OCCOCCN2CCNCC2)cc1.O=C(O)C(=O)O,10.4
8,COc1ccc(C(=O)C2CCCN(Cc3ccc(F)cc3F)C2)cc1F (centres unmarked),3.8
9,Cc1ccc(-c2csc(N3CCC(NS(=O)(=O)c4ccc5c(c4)OCCO5)CC3)n2)cc1,9.83
10,COc1ccc(CN2CCN(C(C)C)C(CCO)C2)cc1Cn1cccn1 (centres unmarked),12
11,O=C1C=C(NCc2ccncc2)CC(c2ccccc2)C1 (centres unmarked),-22.8
12,Cc1ccc(CNC(=O)c2cnccn2)cc1,11.4
13,C=CCN(CC=C)CCOc1ccc(C)cc1[N+](=O)[O-].O=C(O)C(=O)O,-62.5
14,Cn1nccc1C(=O)N1CCN(c2ncccn2)CC1,9.95
15,COc1cc(C(=O)OCC(=O)N2CCC(Cc3ccccc3)CC2)cc(OC)c1OC,13.4
16,Cc1cccc(-c2ccc(NC(=O)C3CCN(CC4CC4)CC3)cc2)c1,-5.16
17,O=C(c1ccccc1)N1CCN(CCc2ccccn2)CC1,16.3
18,COc1ccccc1-c1nnc2sc(-c3cc4ccccc4o3)nn12,-0.794
19,OCC1(CCOc2ccccc2)CCN(Cc2ccncc2)CC1,-0.954
20,O=c1[nH]nc(Cc2ccc(-c3cccc(Cl)c3)o2)c2ccccc12,6.53
21,COc1ccc(C)cc1NC(=O)COC(=O)C1CCN(C(=O)c2ccc(Cl)cc2)CC1,-57.7

row,SMILES,"hERG current change (%, negative = inhibition) at 1uM [%]"
1,COc1ccccc1NS(=O)(=O)c1cc(NC(=O)C(C)(C)C)ccc1N1CCOCC1,-4.51
2,COc1ccccc1C(=O)N/N=C/c1cnc2ccccc2n1,6.27
3,CC(C)CN(C(=O)CSc1nnc2ccccn12)C1CCS(=O)(=O)C1 (centres unmarked),8.69
4,CC(C)Oc1cccc(C(=O)C2CCCN(C(=O)c3cncs3)C2)c1 (centres unmarked),4.28
5,COc1ccc(-c2nc(-c3ccc4c(c3)OCO4)[nH]c2-c2ccc(OC)cc2)cc1,14.7
6,O=C(/C=C/c1ccc(F)cc1)Nc1cc(S(=O)(=O)N2CCOCC2)ccc1N1CCCC1,-60.3
7,O=C(OCC(=O)C12CC3CC(CC(C3)C1)C2)c1cnccn1,8.15
8,N#Cc1ccc(C2=CC(=O)C[C@H](c3ccc(F)cc3)C2)cc1,-61.4
9,Cc1ccc(CN2CCN(Cc3nc4ccccc4nc3C)CC2CCO)cc1 (centres unmarked),-65.3
10,CCN1CCN(c2c(Cl)cccc2NC(=O)c2ccco2)CC1,-70.7
11,O=C(Cn1cnc2ccccc21)Nc1ccc(F)c(F)c1,3.75
12,C=CCN(CC=C)C(=O)C1CCN(S(=O)(=O)c2ccc(-n3cnnn3)cc2)CC1,-13.1
13,COc1ccc(/C=C/CN2CCN(CCc3ccccc3)C(CCO)C2)cc1 (centres unmarked),-61.7
14,COc1ccccc1CNC(=O)CN1CCC(NC(=O)c2ccccc2F)CC1.Cl,1.06
15,Cc1ccc(NC(=O)NC2CCCCCCC2)cc1C,11.5
16,COc1ccc(-c2nc(C#N)c(NCCc3ccccc3)o2)cc1OC,10.5
17,CCOc1cc(/C=N\NC(=O)C2C(=O)NCC2c2ccccc2)ccc1OC (centres unmarked),10
18,CCN1C(=O)C2(C(C(=O)c3ccc(C)o3)=C(O)C(=O)N2CCCN(C)C)c2ccccc21 (centres unmarked),14
19,O=C(N/C(=C/c1cccs1)C(=O)N1CCOCC1)c1cccs1,8.07
20,O=C(NCC(c1ccco1)N1CCc2ccccc2C1)c1ccc([N+](=O)[O-])cc1 (centres unmarked),-7.15
